High-throughput results as filed in PubChem BioAssay.
SMN2 splice up – enhancers of SMN2 splice variant expression; HEK293 SMN2-luciferase splicing reporter, luminescence, 30-36 h; Potency, µM (doses to about 46.1 µM), usual class: activators; 210,000 compounds, 2.8% hits; further: nearly all actives have a fitted effect of over 55% in size
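HEK293 cells carry an SMN2 minigene-luciferase reporter in which exon 7 inclusion puts luciferase in frame. Cells were seeded at 2000 cells/well, attached for 10-12 hours, then exposed to compounds for 30-36 hours at 37C before ONE-Glo luminescence.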
NPC1 promoter act – activates the NPC1 promoter. AID 485313. Potency, µM (series often up to 9.22 µM), actives largely listed as activators. Huh7 NPC1 promoter luciferase reporter, 24 h. 320,000 compounds, 2.4% hits; further: nearly all actives have a fitted effect of over 60% in size
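Cells: Huh7 expressing luciferase under the NPC1 promoter, 1500/well. Seeded 2 h, compound added, incubated 24 h at 37 °C. Luciferase reagent, 10 min ambient, then luminescence.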
ELG1 genotox – inducers of genotoxicity in HEK293T ELG1-luciferase cells; HEK293T ELG1-luciferase reporter, luminescence, 16 h; Potency, µM (top dose mostly 46 µM), actives largely listed as activators; 330,000 compounds, 1.3% hits; further: nearly all actives have a fitted effect of over 60% in size
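Genotoxic stress is detected as increased luminescence from luciferase-tagged ELG1 in HEK293T cells, measured with ONE-Glo after a 16 hr treatment at 37 °C.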
FLuc modulator – firefly luciferase modulation, counter-screen for miR-21 project | Potency, µM (doses to about 57.5 µM), usual class: inhibitors | 360,000 compounds, 6.9% hits | purified FLuc, Km substrates, luminescence inhibition; further: nearly all actives have a fitted effect of over 55% in size
Target sequence (P08659 whole entry, looked up): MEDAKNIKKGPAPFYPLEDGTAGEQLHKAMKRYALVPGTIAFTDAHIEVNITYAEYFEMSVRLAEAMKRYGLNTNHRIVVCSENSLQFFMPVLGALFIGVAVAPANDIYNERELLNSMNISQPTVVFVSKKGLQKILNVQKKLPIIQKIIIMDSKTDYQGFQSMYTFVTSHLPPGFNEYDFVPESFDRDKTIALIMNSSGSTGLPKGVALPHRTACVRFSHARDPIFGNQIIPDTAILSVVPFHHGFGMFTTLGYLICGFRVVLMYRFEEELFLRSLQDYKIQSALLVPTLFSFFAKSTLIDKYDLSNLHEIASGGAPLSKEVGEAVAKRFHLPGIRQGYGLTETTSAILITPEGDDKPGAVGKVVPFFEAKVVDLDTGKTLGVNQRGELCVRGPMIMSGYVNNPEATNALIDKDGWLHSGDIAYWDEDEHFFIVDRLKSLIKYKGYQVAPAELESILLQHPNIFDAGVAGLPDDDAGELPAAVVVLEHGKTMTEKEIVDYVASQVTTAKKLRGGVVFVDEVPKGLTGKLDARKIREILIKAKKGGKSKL
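Purified P. pyralis luciferase, 10 nM final, with Km-level 10 uM D-luciferin and 10 uM ATP in 50 mM Tris acetate pH 7.5, 10 mM Mg acetate, 0.01% Tween-20, 0.05% BSA; 6-point qHTS titration about 60 µM downward; luminescence read.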
Luc counter – Kinase-Glo luciferase inhibition (counter-screen); Kinase-Glo luciferase, ATP luminescence, 8 min; Q27757; AID 1379; 200,000 compounds, 0.28% hits; Potency, µM (highest dose often 38.3 µM), most hits filed as inhibitors; further: nearly all actives have a fitted effect of over 60% in size
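Kinase-Glo luciferase light output from ATP and luciferin was measured with 10 uM ATP, within the enzyme's linear range. Buffer: 50 mM imidazole pH 7.2, 50 mM KCl, 7 mM MgCl2, 0.01% Tween 20, 0.05% BSA; luminescence read after 8 min at ambient temperature.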
Rab9 promoter act – activates the Rab9 promoter | Huh7 Rab9 promoter-luciferase reporter, luminescence, 24 h | Potency, µM (doses to about 9.22 µM), most hits filed as activators | 320,000 compounds, 2.8% hits | AID 485297; further: nearly all actives have a fitted effect of over 60% in size
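Huh7 cells stably carrying a Rab9 promoter-luciferase reporter, 1500 cells per well in OP-MEM I with 10% FBS, treated with compound 24 hours at 37C. Luciferase activity read by luminescence after 10 minutes with Amplite reagent.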
Of the large screens only hits and unclear results are named; the others gave an inactive call. The list is not random: actives were taken first. Their share in the collection is about 7.5%. The call rests on the fitted dose curve; in most records, active means well fitted curve in the direction sought with a large enough effect; inconclusive means small, poorly fitted or top-dose-only effect, or another doubt; inactive means no such curve, though single readings can be large; an effect the other way counts as inactive or inconclusive.

C=CCn1c(O)c(N=NC(=O)C(O)c2ccccc2)c2ccccc21 (stereo not given)	none (no result: SMN2 splice up, Luc counter)
COc1ccccc1CCNC(=O)Cc1cccs1	none (no result: SMN2 splice up, Luc counter)
COc1ccc(OC)c(S(=O)(=O)N/N=C\c2ccc3c(c2)OCO3)c1	ELG1 genotox inconclusive, FLuc modulator 9.5µM (no result: SMN2 splice up, Luc counter)
C/C(=N/NC(=O)c1nnn(-c2nonc2N)c1-c1ccccc1)c1ccc2c(c1)OCO2	none (no result: SMN2 splice up, Luc counter)
COC(OC)c1ccnc(-c2ccc(OC(C)=O)cc2)n1	SMN2 splice up inconclusive, FLuc modulator inconclusive
Nc1ccc(O)cc1C(=O)OCC(=O)C12CC3CC(CC(C3)C1)C2	FLuc modulator 15µM
CCN1CCN(C(=O)c2cc3c(s2)-c2c(C)cccc2OC3)CC1	NPC1 promoter act inconclusive, ELG1 genotox inconclusive, FLuc modulator 11µM, Rab9 promoter act 4µM (no result: SMN2 splice up, Luc counter)
CC(C)c1c(C(=O)N/N=C/c2ccoc2)nnn1-c1nonc1N	FLuc modulator inconclusive (no result: SMN2 splice up, Luc counter)
COc1cccc2cc(C(=O)N3CCc4ccccc4C3)c(=O)oc12	ELG1 genotox inconclusive, FLuc modulator 16.9µM
O=C(N/N=C/c1ccc(N2CCOCC2)cc1)c1ccc(NS(=O)(=O)c2cccs2)cc1	FLuc modulator 7.6µM
CCCCC(=O)Nc1cccc(-c2nnc(-c3ccccc3)o2)c1	SMN2 splice up inconclusive, FLuc modulator inconclusive
CN(C)c1ccc(/C=N/NC(=O)C(O)(c2ccccc2)c2ccccc2)o1	none
CC(=O)c1cccc(NC(=O)c2noc3c2CCCC3)c1	SMN2 splice up 2.8µM, FLuc modulator 11µM (no result: NPC1 promoter act, ELG1 genotox, Luc counter, Rab9 promoter act)
O=C(CC(=O)c1ccccc1)Nc1cccnc1Cl	SMN2 splice up 13µM, NPC1 promoter act inconclusive, ELG1 genotox inconclusive, FLuc modulator 12µM, Rab9 promoter act inconclusive
COc1ccc(C(=O)NCC(=O)n2nc(C)cc2C)cc1OC	none
CC(=O)Cc1nsc(NC(=O)c2ccc(-c3cc(C(F)(F)F)ccc3Cl)o2)n1	SMN2 splice up inconclusive
COC(=O)[C@@]1(Cc2ccc(F)cc2)[C@H]2c3cc(C(=O)N(C)C)n(Cc4ccc(OC(F)(F)F)cc4)c3C[C@H]2CN1C(=O)c1ccccc1	none
CCNC(=S)N/N=C/c1cc(C)n(-c2ccc(Cl)cc2)c1C	SMN2 splice up 18µM, NPC1 promoter act inconclusive, ELG1 genotox inconclusive, FLuc modulator 17µM, Rab9 promoter act inconclusive
CCCOc1ccc(NC(=O)c2cc3cc(C)ccc3[nH]2)cc1	NPC1 promoter act 1.78µM, Rab9 promoter act inconclusive (no result: SMN2 splice up, Luc counter)
O=C(Nc1ccc(OC(F)(F)F)cc1)C1CCN(S(=O)(=O)c2ccc3[nH]c(=O)ccc3c2)CC1	none (no result: SMN2 splice up, NPC1 promoter act, ELG1 genotox, Luc counter, Rab9 promoter act)
O=c1c(Br)c(N2CCCCC2)cnn1-c1ccccc1	NPC1 promoter act 3.5µM, ELG1 genotox inconclusive, FLuc modulator 15µM, Rab9 promoter act 2µM (no result: SMN2 splice up)
CCCCCCCc1cc2c(cn1)C(=O)C(C)(OC(C)=O)C(O)=C2Cl (stereo not given)	none (no result: NPC1 promoter act, ELG1 genotox, FLuc modulator, Rab9 promoter act)
COc1ccc(C(=O)OCC(=O)c2ccc(C3CCCCC3)cc2)cc1	ELG1 genotox 6.5µM
O=C(NCCSCc1ccc(Cl)cc1)C1CCN(S(=O)(=O)Cc2ccccc2)CC1	none (no result: SMN2 splice up, NPC1 promoter act, ELG1 genotox, Luc counter, Rab9 promoter act)
COc1cccc(-c2noc(-c3ccc(Cl)nc3)n2)c1	SMN2 splice up inconclusive, NPC1 promoter act 3.55µM, ELG1 genotox inconclusive, FLuc modulator inconclusive, Rab9 promoter act inconclusive
Cc1oc2c(C)c3oc(=O)c(CCC(=O)N4CCCCC4)c(C)c3cc2c1C	none (no result: NPC1 promoter act, ELG1 genotox, Luc counter, Rab9 promoter act)
Cc1ccc(NC(=S)N2CCCC(c3nc4ccc(C)cc4[nH]3)C2)c(C)c1 (stereo not given)	none
Clc1ccc(-c2csc(N3CCSCC3)n2)cc1	ELG1 genotox inconclusive, FLuc modulator 12µM
Cc1ccc(Nc2nc(CSc3nnc(-c4ccc(F)cc4)n3C)cs2)cc1	SMN2 splice up 10µM, NPC1 promoter act inconclusive, FLuc modulator 1.35µM, Rab9 promoter act inconclusive
CCc1nc(-c2ccc(-c3ccc(OC)cc3)nc2OC)no1	SMN2 splice up inconclusive, NPC1 promoter act inconclusive, ELG1 genotox inconclusive, FLuc modulator 21µM, Rab9 promoter act inconclusive
Cc1cccc(OCC(=O)Nc2ccc(-c3nc4cc(C)ccc4o3)c(O)c2)c1	none (no result: NPC1 promoter act, ELG1 genotox, Luc counter, Rab9 promoter act)
